# Counter-ions that a name gives are not always drawn. ± gives the standard deviation of the averaged measurements.
# Tested on: E. coli TESEC Mtb DapB
# Assay: growth (OD600 after 10 h); higher = more growth (less inhibition)
# Details: arabinose induction (level): High; compound 0.1 mM; raw OD600 reference: median of DMSO wells […], cell-free background 0.041
# Method: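 TESEC E. coli strains in which the native enzyme is deleted and replaced by arabinose-inducible Mtb Asd, DapB, CysH or TrpD, each grown in its selective medium. Strains were screened against the Prestwick library at 0.1 mM and 1% DMSO in 384-well format at low and high arabinose induction. Growth is read as OD600 after 10 h in triplicate.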
row,SMILES,growth
1,OC(CCCN1CCCCC1)(c1ccccc1)c1ccccc1 [Diphenidol hydrochloride],0.182 ± 0.018
2,CN1CCc2cccc3c2[C@H]1Cc1ccc(O)c(O)c1-3 [R(-) Apomorphine hydrochloride hemihydrate],0.16 ± 0.0062
3,CCCCCNC(=N)N/N=C/c1c[nH]c2ccc(OC)cc12 [Tegaserod maleate],0.0474 ± 0.0015
4,OC(Cn1cncn1)(Cn1cncn1)c1ccc(F)cc1F [Fluconazole],0.195 ± 0.013
5,C[C@H](CCC(=O)O)[C@H]1CC[C@H]2[C@@H]3C(=O)C[C@@H]4CC(=O)CC[C@]4(C)[C@H]3CC(=O)[C@]12C [Dehydrocholic acid],0.196 ± 0.0059
6,Oc1c(Cl)cc(Cl)c(Cl)c1Cc1c(O)c(Cl)cc(Cl)c1Cl [Hexachlorophene],0.0536 ± 0.0015
7,Cc1ncc([N+](=O)[O-])n1CC(C)O (stereo not given) [Secnidazole],0.2001 ± 0.001
8,Nc1cc(-c2ccncc2)c[nH]c1=O [Amrinone],0.206 ± 0.0051
9,CCc1cc(Cl)c(OC)c(C(=O)NC[C@@H]2CCCN2CC)c1O [S(-)Eticlopride hydrochloride],0.181 ± 0.011
10,"CC(C)NCC(O)c1ccc(O)c(O)c1 (single isomer, unassigned; (+)) [(+)-Isoproterenol (+)-bitartrate salt]",0.2017 ± 0.0019
11,CO[C@@H]1[C@@H](O[C@@H]2O[C@H](C)[C@@H](O[C@H]3C[C@@](C)(O)[C@@H](OC(=O)CC(C)C)[C@H](C)O3)[C@H](N(C)C)[C@H]2O)[C@@H](CC=O)C[C@@H](C)[C@@H](O)/C=C/C=C/C[C@@H](C)OC(=O)C[C@H]1OC(C)=O [Josamycin],0.0494 ± 0.00059
12,CC(C)c1c(C(=O)Nc2ccccc2)c(-c2ccccc2)c(-c2ccc(F)cc2)n1CC[C@@H](O)C[C@@H](O)CC(=O)O [Atorvastatin],0.171 ± 0.018
13,OCCOCCN1CCN(C2=Nc3ccccc3Sc3ccccc32)CC1 [Quetiapine hemifumarate],0.174 ± 0.013
14,Cc1nc2n(c(=O)c1CCN1CCC(c3noc4cc(F)ccc34)CC1)CCCC2 [Risperidone],0.201 ± 0.024
15,O=C(O)c1ccccc1Nc1cccc(C(F)(F)F)c1 [Flufenamic acid],0.117 ± 0.0058
16,O=C(OCCOCCO)c1ccccc1Nc1cccc(C(F)(F)F)c1 [Etofenamate],0.0997 ± 0.078
17,CC(C)(C)NC[C@H](O)COc1nsnc1N1CCOCC1 [Timolol maleate salt],0.206 ± 0.016
18,COCC(=O)Nc1c(I)c(C(=O)NCC(O)CO)c(I)c(C(=O)N(C)CC(O)CO)c1I (stereo not given) [Iopromide],0.213 ± 0.022
19,CCCCC(C)(O)C/C=C/[C@H]1[C@H](O)CC(=O)[C@@H]1CCCCCCC(=O)OC (mixture of isomers) [Misoprostol],0.332 ± 0.034
20,CS(=O)(=O)c1ccc(C2=C(c3ccccc3)C(=O)OC2)cc1 [Rofecoxib],0.205 ± 0.0062

# Same assay, conditions: arabinose induction (level): Low; compound 0.1 mM; raw OD600 reference: median of DMSO wells 0.227, cell-free background 0.041
row,SMILES,growth
1,OC(CCCN1CCCCC1)(c1ccccc1)c1ccccc1 [Diphenidol hydrochloride],0.221 ± 0.054
2,CN1CCc2cccc3c2[C@H]1Cc1ccc(O)c(O)c1-3 [R(-) Apomorphine hydrochloride hemihydrate],0.174 ± 0.021
3,CCCCCNC(=N)N/N=C/c1c[nH]c2ccc(OC)cc12 [Tegaserod maleate],0.0486 ± 0.0013
4,OC(Cn1cncn1)(Cn1cncn1)c1ccc(F)cc1F [Fluconazole],0.213 ± 0.032
5,C[C@H](CCC(=O)O)[C@H]1CC[C@H]2[C@@H]3C(=O)C[C@@H]4CC(=O)CC[C@]4(C)[C@H]3CC(=O)[C@]12C [Dehydrocholic acid],0.236 ± 0.04
6,Oc1c(Cl)cc(Cl)c(Cl)c1Cc1c(O)c(Cl)cc(Cl)c1Cl [Hexachlorophene],0.053 ± 0.00044
7,Cc1ncc([N+](=O)[O-])n1CC(C)O (stereo not given) [Secnidazole],0.216 ± 0.024
8,Nc1cc(-c2ccncc2)c[nH]c1=O [Amrinone],0.271 ± 0.011
9,CCc1cc(Cl)c(OC)c(C(=O)NC[C@@H]2CCCN2CC)c1O [S(-)Eticlopride hydrochloride],0.259 ± 0.0028
10,"CC(C)NCC(O)c1ccc(O)c(O)c1 (single isomer, unassigned; (+)) [(+)-Isoproterenol (+)-bitartrate salt]",0.199 ± 0.0075
11,CO[C@@H]1[C@@H](O[C@@H]2O[C@H](C)[C@@H](O[C@H]3C[C@@](C)(O)[C@@H](OC(=O)CC(C)C)[C@H](C)O3)[C@H](N(C)C)[C@H]2O)[C@@H](CC=O)C[C@@H](C)[C@@H](O)/C=C/C=C/C[C@@H](C)OC(=O)C[C@H]1OC(C)=O [Josamycin],0.0568 ± 0.0075
12,CC(C)c1c(C(=O)Nc2ccccc2)c(-c2ccccc2)c(-c2ccc(F)cc2)n1CC[C@@H](O)C[C@@H](O)CC(=O)O [Atorvastatin],0.183 ± 0.031
13,OCCOCCN1CCN(C2=Nc3ccccc3Sc3ccccc32)CC1 [Quetiapine hemifumarate],0.187 ± 0.021
14,Cc1nc2n(c(=O)c1CCN1CCC(c3noc4cc(F)ccc34)CC1)CCCC2 [Risperidone],0.261 ± 0.019
15,O=C(O)c1ccccc1Nc1cccc(C(F)(F)F)c1 [Flufenamic acid],0.181 ± 0.046
16,O=C(OCCOCCO)c1ccccc1Nc1cccc(C(F)(F)F)c1 [Etofenamate],0.0543 ± 0.0018
17,CC(C)(C)NC[C@H](O)COc1nsnc1N1CCOCC1 [Timolol maleate salt],0.258 ± 0.018
18,COCC(=O)Nc1c(I)c(C(=O)NCC(O)CO)c(I)c(C(=O)N(C)CC(O)CO)c1I (stereo not given) [Iopromide],0.257 ± 0.043
19,CCCCC(C)(O)C/C=C/[C@H]1[C@H](O)CC(=O)[C@@H]1CCCCCCC(=O)OC (mixture of isomers) [Misoprostol],0.311 ± 0.044
20,CS(=O)(=O)c1ccc(C2=C(c3ccccc3)C(=O)OC2)cc1 [Rofecoxib],0.213 ± 0.009

# Source: the supplement of paper PMC9262897, “Low-cost anti-mycobacterial drug discovery using engineered E. coli” (Nature Communications, 2022)
